Source: the supplement of paper PMC12632987
In all, about 4,500 sequences were measured (“median log2 fold change of GCK-ALFA target abundance (FLAG IP / Myc IP barcode read proportion)”: median about 0.078, lowest 2% from about -0.6 on). This excerpt belongs to a sample that is enriched for the lowest values.

B1: GBRAP_125_2982 (protein)
chain: PTEQELEDLRRFARALGLDEEEAEEAAELARAHSLRGTVYAILAALGEEEAADLVEKLTEEEVARVLRRVAAYLEAHPDATPEEVVALFRELAEEELAKR
B2: GBRAP_139_3718 (protein)
chain: SAAEEKIEKAKEIVEKYKDDLEKLAKELAKLISEVDGETALEIVRAAAEELKDWSWEEWEEFIELLEKELKELGFDEDDVLAIKGEFEAVMAKHLMAKEA
B3: GBRAP_117_2578 (protein)
chain: MEEREEVKRRLRETVREAGKRLEESKSLSPEERRKVEEEVRERIAEAVREALEVLSREEVLDIVEEELLEFDAETYFKIMSFVEEAIEEIREEEEREREE
B4: GBRAP_11_2868 (protein)
chain: KKEKLEELAKLVKEAIEKLEKLLKEGVDNEELRKEIKKLLKEALKLAEKYASPAVAELLKIALEDLEKAEEDPENAKEYVERALAALRVAHGDLLLEIDE
B5: GBRAP_172_4999 (protein)
chain: GTTLLKLNLLGLSKEEAVETAVKAVKETIEKTGNNLVVAVIADDEETVEAVEKAIKKVAKEKGVKVEVVGEAYRSEEDERRVLAAAEAEKINLEYEEEEK
B6: GBRAP_11_2687 (protein)
chain: KKEKLEEGAKLAEELAKLIEELLKEGVDNEKLLKELEKKLKELEKLTKEYADKASQKLTEDIKETWEEMLKDPEKAEEYAKEMLAGARVLAGDYLLEIEE
B7: GBRAP_160_4409 (protein)
chain: SEELKKTAERILEAVKEELELLLELGEIDPEAAAGLLEGTILLEVFEDDSLTEEQEEKLEELAEELAEELRKRLEEEGKMTEEIKEELLKLAKEGLEKII
B8: GBRAP_160_4408 (protein)
chain: SEELEETAERILEAVEDELELLLELGEVDPEAAAGLLEGTILLEAFEDDSLTEEQEEEIEELAEELAERLERLLKEEGRMTEEIVEELLEEAEEGLEEII
B9: GBRAP_160_4407 (protein)
chain: SEALKETAERILEAVKDELDLLLELGKIDPKAAAGLLEGTVLLEMFEDDSLTEEQEEKLEELAERLAERLEKLLKEEGEMTEEIRKELLEEAKRGLEEII
B10: GBRAP_14_3807 (protein)
chain: MEEKKKAITDNTDELKEIVTEILKDAPQEVRDAVLAAIEDFRKTVIENNLNPDEIAELGDELVKKVEEITKDLPADVRARVLAAVRVHTGEIILEVEELE
B11: GBRAP_95_7033 (protein)
chain: EDDKLALESAIEVAVAAAELGDDDAAARALREALELLKKAGKVELDEELLKEAIDVIERVGVKKLPREDVLELLELLLEAAETEEVKELAEKAIERVKKR
B12: GBRAP_160_4426 (protein)
chain: SAKLEKAKKLITEIVEETAEMMEGESAEERIVLVRVAEGEILLELEELGLLTDEIEAVIDETFAAIAAHIAAHPDISQEELRALLKAAEEKIKKQLEKEA
B13: GBRAP_52_6047 (protein)
chain: SEEEIRRLAREAYEAMLAGDEERARALLREIFATKDEEKLEVFLETMVELAREARPEEHDAVARLVELAEEVGREAGIPEEFLDDFEARVFAAMYEAEQR
B14: GBRAP_11_2845 (protein)
chain: KKEKLKEIAEQADKVIALLDELIAAGTDDEELWKKLEEQLKKLQELVEKYLDESEKELAKLAKEELEEAKADPANAEQHLNNAKAFVSTLQGLVLLEIEE
B15: GBRAP_125_3027 (protein)
chain: SMEETAANLAKIARALGFSEGDVAELVANALAHGIKGAMIALALALGDEELADLLERLTEEEVARVVAEAAAEIEANPDLTPEEVKALLLELARRAVAES
B16: GBRAP_35_5514 (protein)
chain: STDDTIAEMLESYIEDLTLAVPELDPETLHTLTLGAAEMARELIEDNKNNKEIVKRIKESLERLLEALEARGLDDPLLREAAERVREVIEYAEEVLKEIE
B17: GBRAP_150_3890 (protein)
chain: SLEELLTIADTALDILELDIESGGKTIDQTLKVVQALVDEAKNFSPELQKLAEEALKKVEEAKKLKEEGGDQKEIDKLLKEAKKKLEELIKLLEKKIKEK
B18: GBRAP_83_6961 (protein)
chain: MIVVAASERPESIRSSIEAAIDLHKNEGKEVEIELFVTRENAPAALEGLKKAIDAGVEAEITLVTREEDREAAEALAAELKAYAAAKGRNTTVTVEVLPA
B19: GBRAP_184_5320 (protein)
chain: KVIHKVIEVETEEEAIEKLEEVKKEAKETGEKYLVVVEIKNATEKKIEAIAEKIKEMKEEGLPIEVIVELLDEVDEELTDFAVEKMEEAGAKVVISLKDE

The binders below were run against GABARAP, O95166 (assay: median log2 fold change of GCK-ALFA target abundance (FLAG IP / Myc IP barcode read proportion) (log2 ratio); each designed protein is fused to an ALFA-tag nanobody in HEK293 cells to bring the named protein to FLAG-tagged glucokinase (GCK); Myc marks an untargeted standard; higher = target protein stabilised (more abundant)). Details: target protein: 3xFLAG-MCP-GCK-ALFA reporter; HEK293 landing pad (RPLP).
GABARAP, O95166, sequence (O95166 whole entry, the tested form may be a part): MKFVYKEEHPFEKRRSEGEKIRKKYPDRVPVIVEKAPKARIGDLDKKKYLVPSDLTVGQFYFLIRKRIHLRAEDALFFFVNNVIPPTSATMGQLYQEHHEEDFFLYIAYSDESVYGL
Outline: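 Sequencing of reverse-transcribed, amplified circular RNA barcodes from anti-FLAG and anti-Myc immunoprecipitates provided the readout for an ALFA-nanobody-fused binder library recombined into HEK293 landing-pad cells. Those cells were induced with 2 μg mL^−1 doxycycline, transfected with a plasmid expressing a FLAG-tagged target and a Myc-tagged standard, and lysed after 48 h. Target abundance is the per-binder median log2 ratio of FLAG to Myc barcode read proportions. Only barcodes at a proportion of ≥10^−7 in both replicates and binders with ≥3 barcodes per replicate were kept, with a 10^−6 pseudocount added before the two replicates were pooled.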
In the case of B1, the “median log2 fold change” value is reported as -0.551.
In the case of B2, the “median log2 fold change” value is reported as 0.0839.
In the case of B3, the “median log2 fold change” value is reported as 0.274.
With B4 the “median log2 fold change” value was 0.0406.
In the case of B5, the “median log2 fold change” value is reported as 0.15.
With B6 the “median log2 fold change” value was 0.232.
B7 was tested, and the “median log2 fold change” value was -0.32.
For B8, the “median log2 fold change” value was -0.872.
For B9, the “median log2 fold change” value was -0.289.
For B10, the “median log2 fold change” value was 0.206.
In the case of B11, the “median log2 fold change” value is reported as 0.148.
B12 was tested, and the “median log2 fold change” value was -0.243.
With B13 the “median log2 fold change” value was 0.204.
B14 was tested, and the “median log2 fold change” value was 0.0872.
With B15 the “median log2 fold change” value was 0.134.
With B16 the “median log2 fold change” value was -0.908.
In the case of B17, the “median log2 fold change” value is reported as 0.232.
In the case of B18, the “median log2 fold change” value is reported as 0.189.
B19 was tested, and the “median log2 fold change” value was 0.193.
